Laboratory results reported in PubChem BioAssay AID1851 (National Center for Advancing Translational Sciences (NCATS), 2009).
The whole screen tested about 16,000 compounds, of which about 5,700 (36%) were called active. Not shown: some 24% with an inconclusive outcome. The list shows a part of the results. Unmarked numbers belong to inactive results. Calls follow the shape of the dose curve; as a rule, active = well fitted curve in the direction sought with a large enough effect; inconclusive = small, poorly fitted or top-dose-only effect, or effect the other way; inactive = no such curve, though single readings can be large or run the other way.
% is scaled to controls: 0 for no effect and ±100 for the full control effect.

What follows are compounds tested against Cytochrome P450 1A2 (Homo sapiens) (UniProt P05177) (assay: Cytochrome panel assay with activity outcomes). Details: recombinant CYP, pro-luciferin dealkylation, luminescence, p450-cyp1a2; series mostly up to 57.1 µM; activity, negative = inhibition: at the top concentration.
Sequence of Cytochrome P450 1A2 (Homo sapiens) (P05177 whole entry, looked up): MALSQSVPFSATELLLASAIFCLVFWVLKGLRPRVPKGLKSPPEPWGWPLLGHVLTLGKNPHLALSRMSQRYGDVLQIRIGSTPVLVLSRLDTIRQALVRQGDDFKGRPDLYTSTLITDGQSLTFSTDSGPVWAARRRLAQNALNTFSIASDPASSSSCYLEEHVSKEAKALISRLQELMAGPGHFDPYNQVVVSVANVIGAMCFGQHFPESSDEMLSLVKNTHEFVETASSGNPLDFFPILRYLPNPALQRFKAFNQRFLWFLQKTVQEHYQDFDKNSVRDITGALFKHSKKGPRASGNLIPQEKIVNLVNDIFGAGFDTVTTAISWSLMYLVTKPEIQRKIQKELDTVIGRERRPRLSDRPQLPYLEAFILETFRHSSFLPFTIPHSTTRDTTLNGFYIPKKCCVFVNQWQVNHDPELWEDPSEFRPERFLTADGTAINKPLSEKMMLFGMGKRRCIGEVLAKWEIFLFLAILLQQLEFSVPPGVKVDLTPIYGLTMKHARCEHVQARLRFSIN
In the case of `c1cc(CNCCCN2CCOCC2)ccn1`, the “activity, negative = inhibition” value is reported as -3%. For `Cc1cc2sc(C)[n+](CCCOS(=O)(=O)O)c2cc1C`, the activity, negative = inhibition was -10.3% [at 11.4 µM]. With `O=C1[C@@H]2[C@@H](C(=O)N1c1ccc(OCc3ccccc3)cc1)[C@@H]1c3ccccc3[C@@H]2[n+]2ccccc21` the activity, negative = inhibition was -19.6% [at 11.4 µM]. `CCCN1CNC(=S)N(c2cccc(C)c2C)C1` was tested, and the “activity, negative = inhibition” value was -0.257%. For `COc1ccc(-c2nc3cnc(N(C)C)nc3n(C[C@H]3CCCO3)c2=O)cc1`, the AC50 was 3.16 µM (active). In the case of `Cc1cc(C)nc(Nc2ncc(O)n2-c2ccccc2)n1`, the AC50 is reported as 2.82 µM (active). For `Cc1ccc2cn[nH]c2c1NC(=S)NC(=O)c1ccccc1`, the AC50 was 10 µM (active). `CC1CCc2cc(F)ccc2N1C(=O)CSc1nnc2c(n1)[nH]c1ccc(F)cc12` (stereo not drawn) was tested, and the AC50 was 0.501 µM (active). `CCOc1nc(NCCc2ccc(OC)c(OC)c2)nc(NC(C)(C)CO)n1` was tested, and the AC50 was 5.01 µM (active). In the case of `Cc1ccc([N+](=O)[O-])cc1NC(=S)NC(=O)CC(C)(C)C`, the AC50 is reported as 2 µM (active). `COCCNC(=O)c1sc2nc(-c3ccccc3)cn2c1C` was tested, and the AC50 was 2 µM (active). With `CCCC[C@@H]1C[C@H]1C(NC(=O)c1ccccc1)c1ccccc1` (stereo partly drawn) the AC50 was 2.51 µM (active). `CS(=O)(=O)N1CCC2(CC1)CN(c1ncccn1)C2` was tested, and the “activity, negative = inhibition” value was 16.3%. `Cc1cccc(NC(=O)CCCN2C(=O)c3cccc4cccc(c34)C2=O)c1` was tested, and the AC50 was 6.31 µM (active). In the case of `Cn1c(N)c(C(=O)CSc2ccc3c(c2)OCCO3)c(=O)n(C)c1=O`, the AC50 is reported as 15.8 µM (active). With `C[C@@H]1OC2C3=C(C(=O)[C@H]4O[C@@H]4[C@H]3O)[C@@H]1[C@H]1[C@H](C)OC=C3[C@H](O)[C@H]4O[C@H]4/C(=N\OCc4ccccc4)[C@@]321` the activity, negative = inhibition was -13.5% [at 11.4 µM]. For `COc1cccc(Nc2ncc3nc(C)c(=O)n(C4CC4)c3n2)c1`, the AC50 was 1.26 µM (active). `CC(C)NC(=O)N1CC[C@@]2(CCCN(C(=O)c3csnn3)C2)C1` was tested, and the “activity, negative = inhibition” value was -3.33%. `CCCCC(=O)Nc1nnc(SCC(=O)NC2CCCC2)s1` was tested, and the “activity, negative = inhibition” value was -12.6%. With `COc1ccc(Oc2nc3ccccc3nc2C(F)(F)F)cc1` the AC50 was 1.12 µM (active). For `CC(C)CN1CCC2(CC1)CCN(S(=O)(=O)c1ccccc1)CC2`, the “activity, negative = inhibition” value was 8.32%. In the case of `CC(NC(=O)CN1CCCC1)C12CC3CC(CC(C3)C1)C2` (stereo not drawn), the “activity, negative = inhibition” value is reported as -12.1%. For `COc1ccc(NC(=S)N(CCc2nc3cc(C)c(C)cc3[nH]2)Cc2cccnc2)cc1`, the AC50 was 15.8 µM (active). `CO[C@H]1COC(=O)[C@@H](Cc2ccccc2)NC(=O)[C@@H](C)COC(=O)C/C=C\[C@@H]1C` gave an activity, negative = inhibition of -3.6% [at 11.4 µM]. `C=C(C)[C@H]1CC=C(C)/C(=N/NC(=O)CNc2ccccc2OC)C1` was tested, and the AC50 was 15.8 µM (active). For `CC1=C/C(=N/O)C([C@H]2C=C(C)CC(C)(C)[C@@H]2O)C(C)(C)C1` (stereo partly drawn), the activity, negative = inhibition was -5.85% [at 11.4 µM]. For `O=c1c(-c2ccc(O)cc2)coc2cc(O)ccc12`, the AC50 was 15.8 µM (active). With `CCn1cc(C(=O)N/N=C(/C)c2ccc(F)cc2)c(=O)c2cc(F)c(N3CCCC3)cc21` the “activity, negative = inhibition” value was -9.37%. `O=[N+]([O-])c1ccc(Cl)c(-c2ccc(/C=N/c3c(-c4ccco4)nc4ccccn34)o2)c1` was tested, and the “activity, negative = inhibition” value was -21.9%. For `Cc1ccc(Nc2nc(Cl)nc(N(C)C#N)n2)cc1`, the AC50 was 3.55 µM (active). For `CC(C)(C)C(=O)NC(=S)NCCc1ccccc1`, the AC50 was 7.08 µM (active). With `Cn1c(SCC(=O)Nc2ccccc2)nc(O)cc1=O` the “activity, negative = inhibition” value was -9.92%. In the case of `COc1ccc(-c2cc(C3CCN(c4cc(Cl)nc(N)n4)CC3)[nH]n2)cc1`, the AC50 is reported as 15.8 µM (active). For `COc1ccccc1-c1cncnc1NCc1cccnc1`, the AC50 was 6.31 µM (active). `COc1ccc([C@@H](Nc2ncccn2)c2cc3c(cc2O)OCO3)cc1` showed an activity, negative = inhibition of -14.3% [at 2.29 µM]. In the case of `CC(C)(N)C(=O)N[C@@H]1C(=O)N2[C@@H]1SC(C)(C)[C@H]2C(=O)O`, the activity, negative = inhibition is reported as 4.41% [at 2.29 µM]. `O=C(CN1C(=O)c2ccccc2C1=O)NCC(=O)OCC(=O)c1ccc(Br)cc1` was tested, and the “activity, negative = inhibition” value was -21.1%. For `Clc1ccccc1CNCC1CCC(CNCc2ccccc2Cl)CC1` (stereo not drawn), the “activity, negative = inhibition” value was -6.82%. With `CC(C)COP(=O)(c1ccc(N(C)C)cc1)C(O)c1ccccc1F` (stereo not drawn) the “activity, negative = inhibition” value was -15.4%. With `CCOC(=O)c1cc2c(=O)n3ccccc3nc2n(CCOC)c1=NC(=O)C(C)(C)C` the AC50 was 3.16 µM (active). `O=C(O)CCSCc1ccccc1` showed an activity, negative = inhibition of -20.7% [at 11.4 µM]. `Cc1ccc(C(c2nnnn2C2CCCC2)N2CCN3CCCC3C2)cc1` (stereo not drawn) was tested, and the “activity, negative = inhibition” value was 1.2%. In the case of `Cc1ccc(NC(=O)c2sccc2SCc2cccc(C(F)(F)F)c2)cc1`, the AC50 is reported as 2.82 µM (active). For `CCOc1ccc(OCC)c(-c2c(=O)n(OCc3ccc(C(C)(C)C)cc3)c3ccccc3[n+]2[O-])c1`, the “activity, negative = inhibition” value was -19%. `Cc1ccc(S(=O)(=O)O[C@@H]2[C@H]([C@@H]3COC(C)(C)O3)O[C@H]3OC(C)(C)O[C@@H]32)cc1` gave an activity, negative = inhibition of -15.9% [at 11.4 µM]. With `Fc1ccc(CN(C2=NCCN2)c2c(Cl)cccc2Cl)cc1` the “activity, negative = inhibition” value was 6.63%. `CO/N=C(\C)CCN1CCc2nc(-c3ccccc3)c(-c3ccccc3)cc2C1` showed an activity, negative = inhibition of 7.31% [at 11.4 µM]. For `NC(N)=NC[C@@H]1CCCCCCN1`, the activity, negative = inhibition was -17.8% [at 11.4 µM].
